Records with an inconclusive call do not appear. Active and inactive are the calls of the source. Rule for the calls, unless noted: active = hit-call score of the fitted dose curve at least 0.9, where 1 is the maximum; inactive = score below 0.9.
Legend:
[1] = ATG_TAL_CIS: Attagene CIS-FACTORIAL HepG2 Assay for human TAL Basal Promoter (AID 2282966); conditions: HepG2 Attagene cis-factorial TAL promoter reporter; actives raise or lower the signal;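 note: background control endpoint measuring basal TAL promoter reporter mRNA not a specific factor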
In short: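 Basal-promoter background-control endpoint from a multiplexed HepG2 reporter panel. Cells were exposed 24 h, then reporter mRNA was read by RT-PCR/CE fluorescence and fitted in both directions relative to DMSO.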

[2] = ATG_TGFb_CIS: Attagene CIS-FACTORIAL HepG2 Assay for human Transforming Growth Factor (TGF) (AID 2282967); conditions: HepG2 Attagene CIS TGFb reporter, mRNA transcription; actives raise or lower the signal
In short: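 Transient MRTU transfection of HepG2 (FuGene 6). Dose 24 h. TriZol RNA, oligo(dT) RT, PCR, 6-FAM primer extension, HpaI cut, CE. Bidirectional fit, DMSO = baseline.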

[3] = ATG_VDRE_CIS: Attagene CIS-FACTORIAL HepG2 Assay for human Vitamin D Receptor Element (VDRE) (AID 2282968); conditions: HepG2 VDRE cis-reporter transcription, actives raise or lower the signal
In short: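 Readout is VDRE-driven reporter mRNA reflecting endogenous factor activity in human HepG2 cells, sampled 24 h post-dose. Quantification used labelled RT-PCR products separated by capillary electrophoresis; bidirectional analysis relative to DMSO.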

[4] = biological target: Nuclear receptor subfamily 1 group I member 3 (Homo sapiens) (UniProt Q14994); assay: ATG_CAR_TRANS: Attagene TRANS-FACTORIAL HepG2 Assay for human Constitutive Androstane Receptor (CAR) (AID 2282969; active = hit-call score of the fitted dose curve at least 0.9, where 1 is the maximum;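 note: activators raise reporter mRNA above DMSO so AC50 marks induction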); conditions: HepG2 Attagene TRANS-FACTORIAL CAR reporter
Chain of Nuclear receptor subfamily 1 group I member 3 (Homo sapiens) (Q14994 whole entry, looked up, the tested form may be a part): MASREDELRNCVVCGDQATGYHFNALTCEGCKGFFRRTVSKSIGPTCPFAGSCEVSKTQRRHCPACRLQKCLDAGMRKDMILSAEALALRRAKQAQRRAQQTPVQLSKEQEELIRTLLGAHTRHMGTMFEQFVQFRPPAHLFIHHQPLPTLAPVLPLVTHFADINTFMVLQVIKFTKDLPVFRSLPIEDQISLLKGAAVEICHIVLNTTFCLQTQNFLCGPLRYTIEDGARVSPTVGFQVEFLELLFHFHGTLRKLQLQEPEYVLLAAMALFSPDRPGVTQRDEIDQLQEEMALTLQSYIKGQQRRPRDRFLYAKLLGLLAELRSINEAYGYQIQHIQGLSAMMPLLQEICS
In short: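 Signal is reporter mRNA induction relative to DMSO, measured 24 h after dosing by RT-PCR with fluorescent primer extension and capillary electrophoresis. Human HepG2 liver cells carried transiently transfected chimeric NR-Gal4/GAL4-UAS reporter constructs.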

[5] = biological target: Estrogen receptor (Homo sapiens) (UniProt P03372); assay: ATG_ERa_TRANS: Attagene TRANS-FACTORIAL HepG2 Assay for human Estrogen Receptor alpha (ERa) (AID 2282970; active = hit-call score of the fitted dose curve at least 0.9, where 1 is the maximum); conditions: HepG2 Attagene TRANS ERa GAL4 reporter, mRNA
Chain of Estrogen receptor (Homo sapiens) (P03372 whole entry, looked up, the tested form may be a part): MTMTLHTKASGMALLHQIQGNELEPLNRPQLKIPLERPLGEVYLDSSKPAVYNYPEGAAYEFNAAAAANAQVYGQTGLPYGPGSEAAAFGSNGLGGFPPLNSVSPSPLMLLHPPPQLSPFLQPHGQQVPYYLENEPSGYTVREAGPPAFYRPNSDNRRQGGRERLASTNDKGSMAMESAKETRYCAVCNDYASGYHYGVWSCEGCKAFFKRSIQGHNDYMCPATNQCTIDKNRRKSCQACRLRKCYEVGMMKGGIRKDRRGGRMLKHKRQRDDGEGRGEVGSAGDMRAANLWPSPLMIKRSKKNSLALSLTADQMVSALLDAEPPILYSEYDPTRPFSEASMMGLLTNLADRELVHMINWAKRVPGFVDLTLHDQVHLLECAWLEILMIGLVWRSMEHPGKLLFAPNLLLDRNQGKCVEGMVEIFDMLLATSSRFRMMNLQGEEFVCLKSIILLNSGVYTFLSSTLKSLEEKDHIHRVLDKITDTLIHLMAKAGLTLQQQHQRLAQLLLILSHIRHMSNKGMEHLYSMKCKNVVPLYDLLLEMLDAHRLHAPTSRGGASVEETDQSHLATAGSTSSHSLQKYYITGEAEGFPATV
In short: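 Gal4-fusion ERa transactivation, measured as reporter transcript level in transiently transfected HepG2 cells. Exposure 24 h; RT-PCR plus capillary electrophoresis with fluorescence detection.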

[6] = biological target: X-box-binding protein 1 (Homo sapiens) (UniProt P17861); assay: ATG_Xbp1_CIS: Attagene CIS-FACTORIAL HepG2 Assay for human X-box Binding Protein 1 (XBP1) (AID 2282972); conditions: HepG2 XBP1 cis-element reporter, Attagene multiplex; actives raise or lower the signal
Chain of X-box-binding protein 1 (Homo sapiens) (P17861 whole entry, looked up): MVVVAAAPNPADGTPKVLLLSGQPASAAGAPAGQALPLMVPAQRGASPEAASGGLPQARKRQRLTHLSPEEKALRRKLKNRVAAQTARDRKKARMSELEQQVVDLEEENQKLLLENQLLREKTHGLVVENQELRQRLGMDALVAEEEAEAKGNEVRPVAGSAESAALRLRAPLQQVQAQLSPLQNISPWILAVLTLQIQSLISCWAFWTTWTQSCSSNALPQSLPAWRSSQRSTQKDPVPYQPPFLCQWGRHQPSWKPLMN
In short: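 Human hepatoma HepG2, cis-element reporter system, 24 h treatment; mRNA quantified by RT-PCR/CE fluorescence; fit relative to DMSO.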

[7] = biological target: Estrogen-related receptor gamma (Homo sapiens) (UniProt P62508); assay: ATG_ERRg_TRANS: Attagene TRANS-FACTORIAL HepG2 Assay for human Estrogen-Related Receptor gamma (ERRg) (AID 2282977; active = hit-call score of the fitted dose curve at least 0.9, where 1 is the maximum;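 note: hits increase reporter signal over DMSO so potencies reflect activators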); conditions: HepG2 Attagene TRANS reporter, ERRg transactivation
Chain of Estrogen-related receptor gamma (Homo sapiens) (P62508 whole entry, looked up, the tested form may be a part): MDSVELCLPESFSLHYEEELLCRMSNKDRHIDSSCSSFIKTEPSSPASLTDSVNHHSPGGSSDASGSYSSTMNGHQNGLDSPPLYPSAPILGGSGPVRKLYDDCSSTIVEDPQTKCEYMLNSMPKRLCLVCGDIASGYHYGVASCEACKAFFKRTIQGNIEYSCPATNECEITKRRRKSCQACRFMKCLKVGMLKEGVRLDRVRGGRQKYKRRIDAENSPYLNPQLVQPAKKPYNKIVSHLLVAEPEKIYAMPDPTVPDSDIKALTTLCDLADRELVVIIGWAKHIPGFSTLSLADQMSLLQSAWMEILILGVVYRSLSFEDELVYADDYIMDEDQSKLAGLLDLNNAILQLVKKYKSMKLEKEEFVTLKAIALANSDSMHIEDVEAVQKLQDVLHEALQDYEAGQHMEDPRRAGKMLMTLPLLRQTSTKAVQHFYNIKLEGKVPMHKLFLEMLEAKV
In short: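 Induction of reporter transcripts through a chimeric NR-Gal4 protein is quantified in transfected human HepG2 liver cells after 24 h chemical exposure, using RT-PCR with capillary electrophoresis detection and DMSO as baseline.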

[8] = ATG_GAL4_TRANS: Attagene TRANS-FACTORIAL HepG2 Assay for GAL4 (Internal Marker) (AID 2282976; active = hit-call score of the fitted dose curve at least 0.9, where 1 is the maximum); conditions: HepG2 Attagene TRANS GAL4 internal marker reporter
In short: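 Background-control readout: GAL4-UAS reporter transcript in transiently transfected HepG2 cells after 24 h compound exposure. Measured by RT-PCR, 6-FAM primer extension, HpaI digest and capillary electrophoresis; gain-of-signal fit versus DMSO.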

[9] = ATG_M_19_TRANS: Attagene TRANS-FACTORIAL HepG2 Assay for M19 Transcription Factor (Internal Marker) (AID 2282974; active = hit-call score of the fitted dose curve at least 0.9, where 1 is the maximum); conditions: HepG2 Attagene TRANS-FACTORIAL M19 internal marker reporter
In short: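 Using RT-PCR and capillary electrophoresis, reporter mRNA from transiently transfected human HepG2 cells was quantified following 24 h exposure; activity was fitted in the positive direction against DMSO.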

Measured: AC50

CC(C)c1nnc2ccc(-c3ocnc3-c3cc(F)ccc3F)cn12
active: [3] 37.7 µM
not listed: [8] | [9]
inactive: all other assays above

CCn1nc(C)c2c1C(=O)NCC(c1ccc(O)cc1)=N2
not listed: [7] | [9]
inactive: all other assays above

CC(C)CC(C)O (stereo unspecified)
not listed: [5] | [7]
inactive: all other assays above

CCCCCCCCCCCCCCCCOS(=O)(=O)O
active: [2] 11.5 µM
inactive: [1] | [3] | [5] | [6] | [9]

OCCNCCO
not listed: [4] | [5] | [9]
inactive: all other assays above

Cn1cc[nH]c1=S
inactive: [1] | [2] | [3] | [6] | [8]

CC(=O)c1ccccc1
not listed: [3] | [7]
inactive: all other assays above

CCCCN1C(=O)[C@@H]([C@H](O)C2CCCCC2)NC(=O)C12CCN(Cc1ccc(Oc3ccc(C(=O)O)cc3)cc1)CC2
inactive: [2] | [5] | [6] | [8]
active: [1] 21.9 µM

Cc1ncc([C@@H](CCCCCCc2ccc3c(n2)NCCC3)CC(=O)O)cn1
not listed: [4] | [5] | [7]
inactive: all other assays above

CCCOc1ccc(S(=O)(=O)N2CCN(CC)CC2)cc1-c1nc2c(CC)n(Cc3ccccn3)nc2c(=O)[nH]1
active: [3] 2.51 µM
inactive: [1] | [2] | [5] | [6] | [7]

CCCCCCOC(=O)CC(CC(=O)OCCCCCC)(OC(=O)CCC)C(=O)OCCCCCC
inactive: [1] | [2] | [3] | [6] | [8]

O=C(N[C@H](CO)[C@H](O)c1ccc([N+](=O)[O-])cc1)C(Cl)Cl
not listed: [3] | [7]
inactive: all other assays above

Cn1c(=O)c2[nH]cnc2n(C)c1=O
inactive: [1] | [2] | [5] | [6] | [9]

C=CCc1cc(S(=O)(=O)c2ccc(O)c(CC=C)c2)ccc1O
active: [3] 9.12 µM | [5] 2.06 µM
not listed: [4] | [7]
inactive: all other assays above

CCc1cccc(CC)c1N
not listed: [3] | [7] | [9]
inactive: all other assays above

CCOC(N)=O
inactive: [1] | [2] | [5] | [6] | [8]

OC[C@H]1O[C@@H]2O[C@H]3[C@H](O)[C@@H](O)[C@@H](O[C@H]4[C@H](O)[C@@H](O)[C@@H](O[C@H]5[C@H](O)[C@@H](O)[C@@H](O[C@H]6[C@H](O)[C@@H](O)[C@@H](O[C@H]7[C@H](O)[C@@H](O)[C@@H](O[C@H]1[C@H](O)[C@H]2O)O[C@@H]7CO)O[C@@H]6CO)O[C@@H]5CO)O[C@@H]4CO)O[C@@H]3CO
inactive: [1] | [2] | [3] | [6]

Nc1ccn([C@@H]2O[C@H](CO)[C@@H](O)[C@@H]2O)c(=O)n1
active: [5] 40 µM
not listed: [4] | [7]
inactive: all other assays above

CCc1ccc(O)c(C(C)(C)C)c1
inactive: [1] | [2] | [6] | [9]
active: [3] 43 µM | [5] 24.2 µM

C[C@@H](Oc1ccc(CNC(=O)c2cccnc2Oc2ccc3c(c2)OCO3)c(F)c1)C(=O)O
not listed: [9]
inactive: all other assays above

CCCCCCCC1CCC(=O)O1 (stereo unspecified)
not listed: [3] | [7] | [8]
inactive: all other assays above

CCCCCCCC/C=C\CCCCCCCC(=O)OC[C@@H](O)[C@H]1OC[C@H](O)[C@H]1O
not listed: [4] | [7]
inactive: all other assays above

c1ccc2cc3ccccc3cc2c1
not listed: [4] | [8]
inactive: all other assays above

c1ccc2ncccc2c1
inactive: [1] | [2] | [5] | [6]

Reference: PubChem BioAssay (EPA / NIEHS)
